NadD inh – inhibitors of Staphylococcus aureus NadD | actives 0.78% (n = 360,000) | purified NadD enzyme, colorimetric absorbance read-out | inhibition, % at 20 µM; in the data active = inhibition above about 26%
rCAG RNA binder – r(CAG) repeat RNA binding; TO-PRO-1 dye displacement fluorescence; AID 651821; inhibition, % at 3 µM; actives 1.3% (n = 370,000);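 active = inhibition above the plate cutoff, the mean of all test compounds on that plate plus 3 SD, cut at about 35% in these data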;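 also: 0% = DMSO alone and 100% = 100 µM mitoxantrone as full dye displacement; higher means more dye released from RNA so lower well fluorescence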
NR3A LBD binder – modulators (binders) of human NR3A ligand-binding domain; Tm shift relative to glycine control, % at 25 µM; actives 2.5% (n = 340,000); NR3A LBD differential scanning fluorimetry, Tm shift; 0% = protein alone, 100% = glycine-bound protein;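 active = melting temperature shift of at least 10% of the positive control shift, at one fixed dose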
FAS-TE inh – inhibitors of human fatty acid synthase thioesterase domain; P49327; recombinant FAS-TE, OMFH fluorogenic substrate, fluorescence endpoint; inhibition, % at 15 µM; actives 0.67% (n = 360,000); AID 602261;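 active = compounds whose normalised, plate-corrected inhibition of enzyme fluorescence in the single-dose primary screen is 50% or more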;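 also: 0% = DMSO with enzyme and 100% = substrate without enzyme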
Target sequence (P49327 whole entry, looked up, the tested form may be a part): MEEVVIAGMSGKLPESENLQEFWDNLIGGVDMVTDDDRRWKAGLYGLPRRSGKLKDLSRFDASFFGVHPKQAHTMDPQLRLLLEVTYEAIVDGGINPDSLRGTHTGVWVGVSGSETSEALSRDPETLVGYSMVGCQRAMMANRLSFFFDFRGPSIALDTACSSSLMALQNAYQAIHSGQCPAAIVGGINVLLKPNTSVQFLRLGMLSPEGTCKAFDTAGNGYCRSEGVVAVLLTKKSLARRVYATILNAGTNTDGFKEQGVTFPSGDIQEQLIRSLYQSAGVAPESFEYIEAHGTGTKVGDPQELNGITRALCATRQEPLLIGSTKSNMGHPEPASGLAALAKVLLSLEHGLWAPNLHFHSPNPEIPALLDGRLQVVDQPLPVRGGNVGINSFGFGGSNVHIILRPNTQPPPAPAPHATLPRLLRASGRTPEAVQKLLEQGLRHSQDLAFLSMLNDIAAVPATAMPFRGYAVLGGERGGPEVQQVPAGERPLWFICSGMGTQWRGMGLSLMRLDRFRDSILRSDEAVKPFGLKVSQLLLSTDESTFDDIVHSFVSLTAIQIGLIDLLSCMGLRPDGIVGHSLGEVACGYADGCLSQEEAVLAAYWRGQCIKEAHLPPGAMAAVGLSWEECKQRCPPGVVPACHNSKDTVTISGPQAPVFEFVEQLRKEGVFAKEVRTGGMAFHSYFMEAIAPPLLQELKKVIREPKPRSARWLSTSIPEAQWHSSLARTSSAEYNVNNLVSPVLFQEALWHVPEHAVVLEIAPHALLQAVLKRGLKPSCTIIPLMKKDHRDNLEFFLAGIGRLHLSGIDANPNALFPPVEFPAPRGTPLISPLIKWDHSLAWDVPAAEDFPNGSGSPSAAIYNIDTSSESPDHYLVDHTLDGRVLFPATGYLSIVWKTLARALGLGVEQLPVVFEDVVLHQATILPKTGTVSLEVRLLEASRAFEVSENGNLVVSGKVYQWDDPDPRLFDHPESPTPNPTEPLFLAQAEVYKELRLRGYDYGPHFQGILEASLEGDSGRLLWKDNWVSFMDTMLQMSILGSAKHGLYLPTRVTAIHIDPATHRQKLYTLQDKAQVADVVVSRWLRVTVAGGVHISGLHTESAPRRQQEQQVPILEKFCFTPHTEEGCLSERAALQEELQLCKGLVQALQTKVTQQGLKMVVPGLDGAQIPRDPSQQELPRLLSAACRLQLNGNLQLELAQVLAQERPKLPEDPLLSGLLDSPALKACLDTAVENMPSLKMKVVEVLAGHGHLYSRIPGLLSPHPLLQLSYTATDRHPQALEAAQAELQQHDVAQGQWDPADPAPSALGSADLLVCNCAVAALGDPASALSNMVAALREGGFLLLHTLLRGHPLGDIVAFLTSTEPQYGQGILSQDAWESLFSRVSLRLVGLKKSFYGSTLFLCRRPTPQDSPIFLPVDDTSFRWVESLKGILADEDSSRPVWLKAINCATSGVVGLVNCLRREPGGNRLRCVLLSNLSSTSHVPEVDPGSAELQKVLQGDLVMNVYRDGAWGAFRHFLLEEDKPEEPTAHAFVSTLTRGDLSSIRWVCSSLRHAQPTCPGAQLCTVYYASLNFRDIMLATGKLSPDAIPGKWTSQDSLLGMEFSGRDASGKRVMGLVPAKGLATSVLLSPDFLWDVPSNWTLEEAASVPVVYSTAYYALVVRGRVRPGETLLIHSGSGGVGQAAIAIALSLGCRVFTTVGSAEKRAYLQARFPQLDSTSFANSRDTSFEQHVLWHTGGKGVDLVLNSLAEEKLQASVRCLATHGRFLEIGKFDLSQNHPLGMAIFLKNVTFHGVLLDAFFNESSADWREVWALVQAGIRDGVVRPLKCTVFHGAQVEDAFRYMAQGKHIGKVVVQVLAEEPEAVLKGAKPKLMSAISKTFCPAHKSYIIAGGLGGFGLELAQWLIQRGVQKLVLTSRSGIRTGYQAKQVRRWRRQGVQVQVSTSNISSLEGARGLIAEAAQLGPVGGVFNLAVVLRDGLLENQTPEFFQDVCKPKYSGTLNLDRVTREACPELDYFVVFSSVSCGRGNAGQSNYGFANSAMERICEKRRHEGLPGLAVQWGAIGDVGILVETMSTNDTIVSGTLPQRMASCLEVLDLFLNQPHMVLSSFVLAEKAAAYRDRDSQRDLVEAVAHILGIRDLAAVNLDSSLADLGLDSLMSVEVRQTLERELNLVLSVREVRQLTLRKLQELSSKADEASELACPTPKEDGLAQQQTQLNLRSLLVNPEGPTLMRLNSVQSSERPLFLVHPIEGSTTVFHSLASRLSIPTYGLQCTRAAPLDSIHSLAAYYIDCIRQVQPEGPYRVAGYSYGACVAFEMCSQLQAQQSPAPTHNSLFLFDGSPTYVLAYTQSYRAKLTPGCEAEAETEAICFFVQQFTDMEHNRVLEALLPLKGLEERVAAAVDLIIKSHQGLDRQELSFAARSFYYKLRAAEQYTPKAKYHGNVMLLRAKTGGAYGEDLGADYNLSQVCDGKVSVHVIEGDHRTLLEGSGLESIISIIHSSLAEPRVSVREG
FAS-TE conf – FAS thioesterase (human) inhibition, confirmation | shares compounds with FAS-TE inh | recombinant FAS-TE, OMFH fluorogenic substrate, fluorescence | inhibition, % at 15 µM | actives 45% (n = 2,300) | AID 624325;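 active = compounds inhibiting the enzyme by at least 50% at 15 µM in any one of the replicates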;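 also: 0% = enzyme with DMSO only and 100% = wells lacking enzyme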
Starred values were filed as active, the others as inactive; . = not tested or not shown. Only some compounds are listed: those with a hit (about 4.3% of all), similar ones and a draw of the others.

SMILES	NadD inh	rCAG RNA binder	NR3A LBD binder	FAS-TE inh	FAS-TE conf
Cc1ccc(S(=O)(=O)c2c(C(=O)c3ccccc3)cnc3cc4c(cc23)OCCO4)cc1	15	11	0	70*	37
COc1ccc(C(=O)OC(C)C(=O)NC(C)CCc2ccccc2)cc1[N+](=O)[O-] (stereo unspecified)	-4	-1	-1	59*	32*
COc1ccc(/C=N/Nc2nc(Nc3ccccc3)nc(N3CCCCC3)n2)c(OC)c1	19	1	-6	50*	23
N#Cc1cc2sc3nnc(-c4ccncc4)n3c2cc1C#N	-3	2	-4	75*	53*
CC(C)Cn1c2c(c(O)c(C(=O)Nn3c(Cc4ccccc4)nc4ccccc4c3=O)c1=O)CCCC2	29	4	-3	54*	9
Brc1ccc2cccnc2c1	-2	-2	0	-4	.
Cc1ccc(C(=O)NCCc2cccc(Cl)c2)cc1[N+](=O)[O-]	-1	5	-5	52*	32
Cc1ccc(O)c(NC(=O)c2cc(-c3cccs3)on2)c1	5	3	0	-3	.
COc1cc(OC)c(NC(=S)Nc2cccc(C(C)=O)c2)cc1Cl	-13	12	-2	6	.
O=C1NC(Cc2ccccc2)c2nc3cc(F)c(F)cc3c(=O)n2-c2cc3ccccc3cc21 (stereo unspecified)	19	13	.	86*	14
CC(=O)c1cccc(-c2ccnc3c2CC(C(=O)Nc2ccc(F)c(Cl)c2)O3)c1 (stereo unspecified)	-5	2	.	60*	58*
CC1(C)CC2CC(C)(CN2S(=O)(=O)c2ccc(C(=O)Nc3cc(S(=O)(=O)N4CCOCC4)ccc3Cl)cc2)C1 (stereo unspecified)	15	10	0	76*	23
O=C(Nc1ccc(F)cc1)OCc1cn(Cc2ccc(C(F)(F)F)cc2)nn1	.	-2	.	.	.
O=[N+]([O-])c1ccccc1N/N=C/c1cccc(O)c1O	8	19	0	-3	.
CCc1cccc(CC)c1NC(=O)/C(C#N)=C/c1ccccc1C(F)(F)F	-3	-3	5	54*	61*
CS(=O)(=O)N1CCc2cc(-c3csc(NC(=O)Cc4cccs4)n3)ccc21	0	10	1	62*	29*
CC(C)C[C@H]1COc2cc(Br)ccc2S(=O)(=O)N1Cc1cn(Cc2ccc(Br)cc2)nn1	.	2	.	.	.
Cc1ccc(NS(=O)(=O)c2cccc(C(=O)N/N=C/c3c(C)nn(-c4ccccc4)c3N3CCCC3)c2)c(C)c1	27	16	5	51*	19
Cc1cccc(NC(=O)c2nc[nH]c2C(=O)N[C@@H](CCCCNC(=O)OC(C)(C)C)C(=O)OC(C)(C)C)c1	7	5	-9	90*	55*
Cc1ccc2c(c1)C1CS(=O)(=O)N(CC(C)C)C(=O)N1C2 (stereo unspecified)	.	-1	.	.	.
O=C(/C=C/c1cccc([N+](=O)[O-])c1)NCCSCc1cccc(Cl)c1	-6	1	2	58*	66*
COC(=O)C1CN(Cc2ccc(OC)cc2)CCS(=O)(=O)N1Cc1ccc(F)cc1 (stereo unspecified)	.	2	.	.	.
O=[N+]([O-])c1ccc(C=NNC(=S)Nc2ccc(F)cc2)cc1	1	5	1	3	.
C[C@@]12C(=O)Nc3ccc(Br)cc3C(=O)N1[C@H]1c3cc(Br)ccc3OC[C@@H]1[C@@H]2c1ccccc1	8	19	0	64*	23
COc1ccc(C(=O)N/C(=C\c2cn(S(=O)(=O)N(C)C)c3ccccc23)C(=O)NCCCN2CCOCC2)cc1	-9	1	-2	57*	74*
SMILES	NadD inh	rCAG RNA binder	NR3A LBD binder	FAS-TE inh	FAS-TE conf
CCC(C)NC(=O)CSc1nc2c(sc(=S)n2Cc2ccco2)c(=O)n1-c1ccccc1 (stereo unspecified)	8	1	-8	51*	53*
CC(CCN1CCC(C(O)(c2ccccc2)c2ccccc2)CC1)Oc1cc(F)cc(C#N)c1 (stereo unspecified)	.	4	.	.	.
CCCOc1ccccc1/C=C1\SC(N)=NC1=O	-4	10	2	-1	.
CCOC1=C2CN(S(=O)(=O)c3ccc(C)cc3)[C@H](c3cccc4ccccc34)C[C@H]2C(C#N)(C#N)C(C#N)(C#N)C1	30*	.	.	63*	30
Cc1cc(C)c(-c2csc(NC(=O)c3cc([N+](=O)[O-])ccc3N3CCOCC3)n2)c(C)c1	6	0	1	65*	33
O=C(Nc1cc(Cl)ccc1N1CCOCC1)c1ccc(Br)o1	3	-4	3	-6	.
COC(=O)CCN(Cc1cccc(OC)c1OC)S(=O)(=O)c1ccccc1Br	.	3	.	.	.
O=C(CC(=O)N/N=C\c1ccc([N+](=O)[O-])cc1)NCCc1ccccc1	-6	3	-3	52*	50*
COc1ccc2nc(NC(=O)CSCc3c(C)noc3C)sc2c1	-1	3	0	3	.
CCS(=O)(=O)c1ccc(-c2csc(-c3ccc(Cl)cc3)n2)c(Cl)c1Cl	-2	2	0	71*	52*
COc1ccc(NC(=O)c2cc(C)nc3ccccc23)cc1S(=O)(=O)N1CCOCC1	-2	3	-2	-6	.
CC(C)(C)OC(=O)NCCCC[C@H](NC(=O)c1nc[nH]c1C(=O)NCC(=O)OCc1ccccc1)C(=O)OC(C)(C)C	14	-3	-14	90*	96*
C[C@H](NC(=O)c1nc[nH]c1C(=O)N[C@@H](CCCCNC(=O)OC(C)(C)C)C(=O)OC(C)(C)C)C(=O)OCc1ccccc1	10	-2	-6	87*	74*
Cc1ccc(S(=O)(=O)Nn2c(C)ccc2C)cc1	28	28	-3	-4	.
Cc1ccc(C)c(OCC(=O)NC(Cc2c[nH]c3ccccc23)C(=O)O)c1 (stereo unspecified)	2	20	-2	-2	.
O=C(NCCc1ccccc1)C(c1cccs1)N(C(=O)c1csnn1)C1CC1 (stereo unspecified)	-1	-4	-1	-4	.
C[C@]12C(=O)N(c3ccc(F)cc3)C(=O)N1[C@H]1c3ccccc3OC[C@@H]1[C@H]2c1ccccc1	6	0	0	89*	30
O=C(Nc1nc(-c2ccc(F)c(F)c2)cs1)c1cc([N+](=O)[O-])ccc1N1CCOCC1	9	2	-2	55*	29
CN(Cc1ccc(C(C)(C)C)cc1)C(=O)Cc1ccc(S(=O)(=O)N2CCOCC2)s1	-6	2	1	85*	89*
CCOc1ccc(NC(=O)c2ccccc2OC)cc1	0	-6	-1	-3	.
CCSC1=C(C#N)C2(CCCCC2)C2=C(CC(C)(C)CC2=O)N1	-7	-4	-1	4	.

Bioassay records (PubChem BioAssay)
